Compound activity from PubChem.
ASK1 inh: human ASK1 kinase inhibition, primary screen. inhibition, % at 7.44 µM. AID 1159602. AlphaScreen MKK6 phosphorylation by ASK1, luminescence. 0.99% of 22,000 active; in the data active means inhibition above about 35%;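 further: 0% = median of compound wells and 100% = no enzyme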
ULK1 inh: human ULK1 kinase inhibition, primary screen; O75385; AlphaScreen Atg13 phosphorylation by ULK1, luminescence; inhibition, % at 5.96 µM; 1.9% of 30,000 active; AID 1259251; in the data active means inhibition above about 43%;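 further: 0% = median of compound wells and 100% = no enzyme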
Target sequence (O75385 whole entry, looked up): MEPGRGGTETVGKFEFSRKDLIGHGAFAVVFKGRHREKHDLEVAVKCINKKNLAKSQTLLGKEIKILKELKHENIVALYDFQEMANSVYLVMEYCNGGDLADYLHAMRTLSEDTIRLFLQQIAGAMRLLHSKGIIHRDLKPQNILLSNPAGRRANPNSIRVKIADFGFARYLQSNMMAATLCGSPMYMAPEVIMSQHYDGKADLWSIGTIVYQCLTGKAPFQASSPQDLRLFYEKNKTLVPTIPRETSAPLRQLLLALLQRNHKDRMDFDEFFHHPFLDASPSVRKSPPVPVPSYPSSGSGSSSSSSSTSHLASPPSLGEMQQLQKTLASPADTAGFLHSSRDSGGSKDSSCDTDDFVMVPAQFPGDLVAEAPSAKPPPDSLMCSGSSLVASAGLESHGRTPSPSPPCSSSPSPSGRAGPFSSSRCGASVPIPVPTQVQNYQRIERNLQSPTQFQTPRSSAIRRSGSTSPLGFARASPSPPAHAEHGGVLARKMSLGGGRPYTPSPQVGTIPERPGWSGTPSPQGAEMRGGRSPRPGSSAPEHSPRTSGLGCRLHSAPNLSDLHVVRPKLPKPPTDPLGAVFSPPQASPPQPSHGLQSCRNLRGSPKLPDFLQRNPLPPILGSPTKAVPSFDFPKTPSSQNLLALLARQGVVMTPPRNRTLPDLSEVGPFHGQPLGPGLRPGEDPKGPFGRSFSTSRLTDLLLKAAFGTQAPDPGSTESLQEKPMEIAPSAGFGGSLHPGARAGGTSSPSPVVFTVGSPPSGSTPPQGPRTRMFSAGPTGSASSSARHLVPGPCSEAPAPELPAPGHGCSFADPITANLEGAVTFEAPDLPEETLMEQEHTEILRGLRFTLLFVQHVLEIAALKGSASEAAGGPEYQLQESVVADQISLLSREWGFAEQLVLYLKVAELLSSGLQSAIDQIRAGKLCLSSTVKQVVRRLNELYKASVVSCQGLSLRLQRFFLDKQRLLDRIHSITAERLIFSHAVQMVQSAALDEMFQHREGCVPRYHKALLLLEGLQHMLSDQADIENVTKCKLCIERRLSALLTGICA
TruHits interf: interferes with AlphaScreen TruHits signal in ASK1 counter-screen. 20% of 220 active. shares compounds with ASK1 inh. AlphaScreen TruHits beads, signal interference counterscreen. IC50, µM;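 active means IC50 of 10 µM or lower in the counterscreen; inactive means IC50 above 10 µM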;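 further: loss of AlphaScreen light from TruHits beads alone with no ASK1 enzyme present; potency of signal reduction so a low IC50 flags an assay artifact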
An asterisk follows results filed as active; i = inactive; x = no result given. Sampled rows, rich in hits. Any-hit rate of the full collection: about 2.5%.

SMILES | ASK1 inh | ULK1 inh | others
Cc1ccc(-c2ncn(-c3ccc(Nc4ncc(Cl)c(-c5ccnn5C)n4)cc3)n2)cn1 | 42.9* | 6.9 | TruHits interf=>19.2
CC(=O)Nc1ccc(Nc2nc(N3CCN(Cc4ccc5c(c4)OCO5)CC3)nc3c2ncn3-c2ccsc2)cc1 | 13.9 | -2.9
Fc1cc(-c2ccnc(Nc3cccc(CN4CCOCC4)c3)n2)cc(N2CCOCC2)c1 | 17.1 | 38.2
CC(C)CC(=O)N1CCN(C(=O)C(c2ccccc2)c2ccccc2)CC1 | x | 1.0
COc1ccc2c(c1)CC(C(=O)Nc1ccc(-c3ccnc4ccccc34)cc1OCCN(C)C)CO2 (centres undefined) | 32.4 | -13.5
COc1ccc(CCNc2nc(Nc3cnccn3)nc3c2ncn3C2CCCCC2)cc1 | -0.9 | 15.2
O=C(CCl)Nc1ccc2nsnc2c1 | x | 2.5
c1cc(-n2cnc3c(Nc4ccc5c(c4)OCO5)nc(N4CCN(Cc5ccc6c(c5)OCO6)CC4)nc32)cs1 | 36.2* | 11.8 | TruHits interf=>19.9
CC(C)NC(=O)c1cccc(NC(=O)Nc2ccc(-c3cn[nH]c3)cc2)c1 | -0.3 | 7.7
CCCNc1cc(C)nc(NCCCN2CCCC2=O)n1 | -0.5 | 5.7
OCCNc1nc(NCc2cccnc2)nc2c1ncn2Cc1ccc(C(F)(F)F)cc1 | -16.4 | -6.9
CCNc1ncc(C(=O)NC2CC2)s1 | 1.7 | -2.3
CNC(=O)c1ncccc1Nc1cc(Nc2ccc(C(=O)N(C)C)cn2)ncc1C(F)(F)F | 7.0 | 56.3*
O=C(CN1C(=O)NC2(CCN(Cc3ccccc3)CC2)C1=O)Nc1ccccc1F | x | 11.4
CC(=O)Nc1ccc(NC(=O)c2cccc(-c3ccc4[nH]ccc4c3)n2)cc1 | 10.9 | 2.1
Cc1nc(C)n(-c2ccc(Nc3nccc(-c4cccc(-n5cncn5)c4)n3)cc2)n1 | 48.1* | 12.0 | TruHits interf=>19.2
Cc1ccc2c(c1)CC(C(=O)Nc1ccc(-c3cn[nH]n3)cc1)CO2 (centres undefined) | 0.1 | 11.6
Nc1nc(NCCc2ccc(O)cc2)cc(Nc2nccc3ccccc23)n1 | 5.7 | -21.6
COc1cc(Nc2nc(N3CCc4ccccc4C3)nc3c2ncn3C(C)C)cc(OC)c1OC | 40.2* | -2.0 | TruHits interf=>20.1
c1ccc(CN2CCC(Nc3nccc(Nc4ccc(N5CCOCC5)cc4)n3)CC2)cc1 | 16.1 | 13.7
O=C(Cc1cn(-c2ccc(NCCCN3CCCC3=O)nn2)c2ccccc12)NCCO | -4.1 | 2.9
COc1ccc(-c2nc(Nc3ccc(N4CCOCC4)cc3)c3ncn(C(C)C)c3n2)cn1 | 30.5 | 25.0
O=C(Nc1cnn(-c2ccccc2)c1)Nc1ccccc1Cl | 2.4 | -12.2
Nc1nc(-c2ccc(N3CCOCC3)nc2)nc2c1ncn2-c1ccsc1 | 8.4 | 32.1
CC(=O)Nc1ccc(Nc2nc(N3CCC(N4CCOCC4)CC3)nc3c2ncn3-c2ccsc2)cc1 | -35.9 | 2.1
SMILES | ASK1 inh | ULK1 inh | others
Cc1ncn(-c2ccc(Nc3ncc(Br)c(-c4cnn(C)c4)n3)cc2)n1 | -67.9 | 84.7*
Nc1nc(NC2CCN(Cc3ccccc3)CC2)nc2c1ncn2Cc1ccc(C(F)(F)F)cc1 | -0.5 | 1.4
CN(C)c1cccc(Nc2nc(Nc3ccc(N4CCOCC4)cc3)c3[nH]cnc3n2)c1 | 35.6* | -3.5 | TruHits interf=i
O=C1CCCN1CCn1cnc2c(Nc3ccccc3)nc(NCc3cccnc3)nc21 | -10.0 | -13.4
c1cc(-n2cnc3c(Nc4ccc5c(c4)OCO5)nc(Nc4ccc(N5CCOCC5)cc4)nc32)cs1 | 49.7* | 29.4 | TruHits interf=i
COc1ccc(CCNc2ncnc3c2nc(-c2ccc(N4CCN(C)CC4)cc2)n3C(C)C)cc1 | -1.5 | -4.4
Cc1ccsc1C(=O)NCc1nc(-c2ccncc2)n[nH]1 | 3.1 | 1.6
COc1cc2nc(Nc3ccccc3)nc(Nc3ccc(N4CCOCC4)cc3)c2cc1OC | 48.0* | -11.8 | TruHits interf=9.53*
c1cc(N2CCOCC2)ccc1Nc1nc(N2CCOCC2)nc2c1ncn2C1CCCCC1 | -0.6 | 33.3
Cc1nn(C)c(C)c1-c1nc(NCCN(C(C)C)C(C)C)c2ncn(-c3ccccc3)c2n1 | -23.4 | -5.3
CC(C)CNC(=O)c1ccc2c(c1)CC(c1nc3ncc(-c4ccnc(N)n4)cc3[nH]1)CO2 (centres undefined) | 42.3* | 22.5 | TruHits interf=>19.2
COc1cc2nc(NC3CCN(Cc4ccccc4)CC3)nc(Nc3ccc(N4CCOCC4)cc3)c2cc1OC | 38.6* | 14.4 | TruHits interf=8.26*
COc1cc2nc(Nc3ccc(N4CCOCC4)cc3)nc(Nc3ccc(N4CCOCC4)cc3)c2cc1OC | 63.9* | -9.6 | TruHits interf=5.55*
c1ccc(CN2CCC(Nc3ccnc(Nc4ccc(N5CCOCC5)cc4)n3)CC2)cc1 | 49.8* | 16.2 | TruHits interf=i
c1ccc(CNc2nc(N3CCN(Cc4ccc5c(c4)OCO5)CC3)nc3c2ncn3C2CCCCC2)cc1 | 5.6 | 8.1
c1ccc(Nc2nc(NCCN3CCOCC3)c3ncn(C4CCCCC4)c3n2)cc1 | 10.8 | -10.4
O=C(NC1CC1)c1cnc(NCc2ccc3c(c2)OCO3)s1 | 2.3 | 15.0
CC(C)n1cnc2c(Nc3ccc(N4CCOCC4)cc3)nc(Nc3cnccn3)nc21 | 6.4 | 65.0*
